High-throughput results from PubChem BioAssay.
NPC1 promoter act – NPC1 promoter activation | actives 2.4% (n = 320,000) | Huh7 NPC1 promoter luciferase reporter, 24 h | Potency, µM (series often up to 9.22 µM), usual class: activators | AID 485313; note: nearly all actives have a fitted effect of over 60% in size
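Luminescence from an NPC1 promoter-driven luciferase reporter in stably transfected Huh7 cells was measured after 24 h compound treatment at 37 °C, followed by 10 min ambient incubation with luciferase detection reagent.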
ELG1 genotoxic – inducers of genotoxicity in HEK293T ELG1-luciferase cells; Potency, µM (doses to about 46 µM), actives largely listed as activators; actives 1.3% (n = 330,000); HEK293T ELG1-luciferase reporter, luminescence, 16 h; note: nearly all actives have a fitted effect of over 60% in size
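Screening used a luciferase reporter fused to human ELG1 in HEK293T cells. Luminescence was read on a CCD plate imager after 16 hr exposure and 30 min ONE-Glo incubation.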
FLuc counter – counter-screen for miR-21 project: firefly luciferase inhibitors or activators; P08659; purified FLuc, Km substrates, luminescence inhibition; Potency, µM (top dose mostly 57.5 µM), hits mostly inhibitors; actives 6.9% (n = 360,000); AID 588342; note: nearly all actives have a fitted effect of over 55% in size
Target sequence (P08659 whole entry, looked up): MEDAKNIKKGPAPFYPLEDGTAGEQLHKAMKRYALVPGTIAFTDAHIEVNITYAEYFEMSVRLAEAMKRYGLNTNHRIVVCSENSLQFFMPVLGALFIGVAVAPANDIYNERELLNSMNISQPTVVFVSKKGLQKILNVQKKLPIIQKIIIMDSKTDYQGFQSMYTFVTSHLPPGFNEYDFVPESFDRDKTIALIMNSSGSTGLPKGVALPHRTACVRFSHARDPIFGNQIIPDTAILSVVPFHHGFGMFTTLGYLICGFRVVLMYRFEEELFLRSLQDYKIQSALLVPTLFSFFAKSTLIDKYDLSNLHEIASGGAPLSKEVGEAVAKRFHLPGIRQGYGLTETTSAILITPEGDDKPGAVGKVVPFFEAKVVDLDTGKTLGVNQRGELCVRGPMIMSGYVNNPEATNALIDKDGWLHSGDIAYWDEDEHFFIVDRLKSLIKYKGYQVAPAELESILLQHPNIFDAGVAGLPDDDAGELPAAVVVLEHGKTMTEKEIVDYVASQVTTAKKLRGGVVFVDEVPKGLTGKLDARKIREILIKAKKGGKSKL
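Purified P. pyralis luciferase (10nM final) with 10uM D-luciferin and 10uM ATP (Km levels) in 50mM Tris acetate pH 7.5, 10mM Mg acetate, 0.01% Tween-20, 0.05% BSA; qHTS 6-point titration, ~60 µM downward; luminescence read.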
ELG1 repair inh – ELG1-dependent DNA repair inhibition. HEK293T ELG1-luciferase reporter, luminescence, 16 h; DNA damage induced by 5-fluorouridine. Potency, µM (series often up to 46.1 µM), actives largely listed as inhibitors. AID 504467. actives 2.3% (n = 330,000); note: nearly all actives have a fitted effect of over 55% in size
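Reporter activity after DNA damage by 5-fluorouridine is monitored. Compound-treated cells incubate 16 hr at 37 °C, then ONE-Glo is added for 30 min before luminescence reading.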
Rab9 promoter act – activators of Rab9 promoter | Huh7 Rab9 promoter-luciferase reporter, luminescence, 24 h | Potency, µM (top dose mostly 9.22 µM), hits mostly activators | actives 2.8% (n = 320,000) | AID 485297; note: nearly all actives have a fitted effect of over 60% in size
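Luminescence from Amplite-detected luciferase (10 minutes, ambient) reports Rab9 promoter activation. Before that, stable Rab9-luciferase Huh7 cells (1500/well, reduced-serum OP-MEM I plus 10% FBS) were exposed to compound for 24 hours at 37C.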
SMN2 splice enh – enhancers of SMN2 splice variant expression; HEK293 SMN2-luciferase splicing reporter, luminescence, 30-36 h; Potency, µM (series often up to 46.1 µM), usual class: activators; actives 2.8% (n = 210,000); AID 1458; note: nearly all actives have a fitted effect of over 55% in size
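HEK293 cells carry an SMN2 minigene-luciferase reporter in which exon 7 inclusion puts luciferase in frame. Cells were seeded at 2000 cells/well, attached for 10-12 hours, then exposed to compounds for 30-36 hours at 37C before ONE-Glo luminescence.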
A number is an active result. Rows were chosen to be rich in hits. Some 9.4% of all compounds tested hit in one or more screens of this group. Calls come from the whole dose curve; as a rule, active = well fitted curve in the direction sought with a large enough effect; inconclusive = small, poorly fitted or top-dose-only effect, or another doubt; inactive = no such curve, though single readings can be large; an effect the other way counts as inactive or inconclusive.

Oc1ccc(N=Cc2ccc(-c3cccs3)s2)cc1 was read as NPC1 promoter act inactive, ELG1 genotoxic inactive, FLuc counter 8.49µM, ELG1 repair inh inconclusive, Rab9 promoter act inactive and SMN2 splice enh inactive.
`COc1ccccc1NC(=O)Cn1c(=O)c(CNc2ccc(C)cc2)cc2cc3c(cc21)OCCO3` gave FLuc counter inactive.
COc1ccc(/C=N/Nc2ncnc3sc4c(c23)CCCC4)cc1OC was read as NPC1 promoter act inactive, ELG1 genotoxic inactive, FLuc counter 2.7µM, ELG1 repair inh inactive, Rab9 promoter act inactive and SMN2 splice enh inactive.
For COc1ccc(NC(=O)CSc2nc3ccccc3n2CC(=O)N(C)C2CCCCC2)cc1 the results were FLuc counter inactive.
Screening COC(=O)c1ccc(COc2cc([N+](=O)[O-])cc3cccnc23)o1 returned NPC1 promoter act inactive, ELG1 genotoxic inactive, FLuc counter 21µM, ELG1 repair inh inactive and Rab9 promoter act inactive.
For COc1ccc(-c2nc3sc(CCNC(=O)c4ccc(Br)o4)c(C)n3n2)cc1 the results were FLuc counter 11µM.
CCN(CC)C(=O)CSc1nc(-c2cccs2)cc(-c2cccs2)c1C#N was read as NPC1 promoter act inactive, ELG1 genotoxic inactive, FLuc counter inactive, ELG1 repair inh 16µM, Rab9 promoter act inactive and SMN2 splice enh inactive.
O=C(COC(=O)c1ccco1)Nc1ccc([N+](=O)[O-])cc1Cl was read as NPC1 promoter act inactive, ELG1 genotoxic inactive, FLuc counter inactive, ELG1 repair inh inactive and Rab9 promoter act inactive.
Screening Cc1ccc(C(=O)O/N=C/c2ccc3c(c2)OCO3)cc1 returned NPC1 promoter act inactive, ELG1 genotoxic inactive, FLuc counter 1.2µM, ELG1 repair inh inactive, Rab9 promoter act inactive and SMN2 splice enh inactive.
Screening COc1ccc(NC(=S)Nc2ccccn2)c(OC)c1 returned NPC1 promoter act inconclusive, ELG1 genotoxic inconclusive, FLuc counter inconclusive, ELG1 repair inh inconclusive, Rab9 promoter act inconclusive and SMN2 splice enh 11.2µM.
Cc1ccccc1Nc1c(-c2ccc(N3CCOCC3)cc2)nc2ccc(Cl)cn12 was read as FLuc counter 2.39µM and SMN2 splice enh inactive.
`COc1ccccc1NC(=O)COc1ccc(CO)cc1Cl` gave NPC1 promoter act inconclusive, ELG1 genotoxic 15µM, FLuc counter 6.7µM, ELG1 repair inh inconclusive, Rab9 promoter act inconclusive and SMN2 splice enh inactive.
Screening COCCN(Cc1cc2cc(C)ccc2nc1Cl)C(=O)Nc1ccccc1OC returned NPC1 promoter act inactive, ELG1 genotoxic inactive, FLuc counter inactive, ELG1 repair inh 21µM, Rab9 promoter act inactive and SMN2 splice enh inactive.
For COc1ccc(C(=O)COc2ccccc2C#N)cc1 the results were NPC1 promoter act 2.82µM, ELG1 genotoxic inconclusive, FLuc counter inconclusive, ELG1 repair inh inconclusive and Rab9 promoter act 3.16µM.
For CCOc1cc(/C=C2/C(=O)NN(c3cccc(Cl)c3)C2=O)ccc1O the results were NPC1 promoter act inactive, ELG1 genotoxic inactive, FLuc counter 24µM, ELG1 repair inh inactive and Rab9 promoter act inactive.
CCC1CCc2sc(C(=O)NNC(=O)c3ccncc3)cc2C1 (stereo unspecified) was read as NPC1 promoter act inactive, ELG1 genotoxic inactive, FLuc counter 17µM, ELG1 repair inh inactive and Rab9 promoter act inactive.
For Cc1cc(N=Cc2c(O)n(-c3cccc(C(F)(F)F)c3)c(=O)c3ccccc23)no1 the results were NPC1 promoter act inactive, ELG1 genotoxic inactive, FLuc counter inactive, ELG1 repair inh 9.2µM, Rab9 promoter act inactive and SMN2 splice enh inactive.
For COc1ccccc1Nc1nc(NCc2ccco2)nc(N)c1[N+](=O)[O-] the results were NPC1 promoter act inactive, ELG1 genotoxic inactive, FLuc counter inactive, ELG1 repair inh 18µM and Rab9 promoter act inactive.
`Cc1ccc(NC(=O)c2ccc(OC(=O)COc3ccc(Cl)cc3C)cc2)cc1` gave NPC1 promoter act 4µM, ELG1 genotoxic inconclusive, FLuc counter inconclusive, ELG1 repair inh inconclusive, Rab9 promoter act 3.5µM and SMN2 splice enh 13µM.
Screening Nc1nc(-c2ccccn2)nc(N)c1Cc1ccc(Cl)cc1Cl returned NPC1 promoter act inactive, ELG1 genotoxic inactive, FLuc counter inconclusive, ELG1 repair inh inactive, Rab9 promoter act inactive and SMN2 splice enh inactive.
Screening CCOc1cc(/C=N/NC(=O)c2ccc(-c3csc(Nc4ccc(C)cc4)n3)cc2)ccc1OCC(=O)O returned NPC1 promoter act 3.16µM, ELG1 genotoxic inactive, FLuc counter inconclusive, ELG1 repair inh inconclusive, Rab9 promoter act 2.82µM and SMN2 splice enh 12.6µM.
`CC1=NN(c2ccccc2)C(=O)/C1=C/c1ccc(Cl)cc1` gave NPC1 promoter act inactive, ELG1 genotoxic inactive, FLuc counter inconclusive, ELG1 repair inh inactive and Rab9 promoter act inactive.
Screening CS(=O)(=O)c1ccc2sc(NC(=O)c3cc4ccccc4o3)nc2c1 returned NPC1 promoter act inconclusive, ELG1 genotoxic inactive, FLuc counter 2.69µM, ELG1 repair inh inconclusive and Rab9 promoter act inconclusive.
For O=C(Nc1ccccc1)c1ccc(C(=O)Nc2ccccc2)nc1 the results were NPC1 promoter act inconclusive, ELG1 genotoxic inconclusive, FLuc counter inactive, ELG1 repair inh inconclusive, Rab9 promoter act 2µM and SMN2 splice enh inactive.
For COc1ccc2c(C)c(CCC(=O)NCc3ccccc3OC)c(=O)oc2c1 the results were FLuc counter inactive and SMN2 splice enh inactive.
Cc1cccc(NC(=O)Cn2c(=O)n(Cc3nc(-c4ccccc4)no3)c(=O)c3ccccc32)c1 was read as FLuc counter inactive.
`COc1ccc(CCNC(=O)Cn2c(=O)nc(-c3ccccc3)c3ccccc32)cc1OC` gave FLuc counter inactive.
O=C1NN(c2ccc(F)cc2)C(=O)/C1=C/c1cccs1 was read as NPC1 promoter act inactive, ELG1 genotoxic inactive, FLuc counter 24µM, ELG1 repair inh inactive and Rab9 promoter act inactive.
O=[N+]([O-])c1ccc(C(O)C(CO)NC(=S)Nc2ccccc2)cc1 (stereo unspecified) was read as NPC1 promoter act inactive, ELG1 genotoxic inactive, FLuc counter inactive, ELG1 repair inh 8.2µM and Rab9 promoter act inactive.
Screening C=CCc1ccccc1OCc1nc2ccc(C)cc2[nH]1 returned FLuc counter inconclusive and SMN2 splice enh inactive.
`CC(CNC(=O)Cn1ccc2cc(S(=O)(=O)N3CCCCCC3)ccc21)c1ccccc1` (stereo unspecified) gave FLuc counter inactive.
